PNC inhibitor = perinucleolar compartment assembly inhibition; PC3M PTB-GFP, PNC prevalence imaging, 16 h; active compounds read low; activity change (PNC), negative = inhibition, % at 10 µM; 140,000 compounds, 3.1% hits;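 active means readout at or below -70, meaning at least 70% loss of cells showing the perinucleolar compartment, a nuclear body marking cancer cells; inconclusive means readout between -30 and a set limit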;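 further: plate controls were DMSO wells for no effect and camptothecin positive control wells for full effect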
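PC3M cells stably expressing PTB-GFP, 750–1000 cells/well, treated 16 h at 37 °C with compound (23 nl of library stock), in duplicate. After paraformaldehyde fixation and Hoechst stain, imaged at 20x; PNC prevalence scored by image analysis.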
HPGD inh = HPGD (human) dehydrogenase inhibition. P15428. purified HPGD, NADH fluorescence kinetic, PGE2 substrate. Potency, µM, inactives show top-dose activity change, negative = inhibition, most hits filed as inhibitors. 150,000 compounds, 4.3% hits. AID 894; further: potency means the concentration at half of the fitted maximal effect
Target sequence (P15428 whole entry, looked up): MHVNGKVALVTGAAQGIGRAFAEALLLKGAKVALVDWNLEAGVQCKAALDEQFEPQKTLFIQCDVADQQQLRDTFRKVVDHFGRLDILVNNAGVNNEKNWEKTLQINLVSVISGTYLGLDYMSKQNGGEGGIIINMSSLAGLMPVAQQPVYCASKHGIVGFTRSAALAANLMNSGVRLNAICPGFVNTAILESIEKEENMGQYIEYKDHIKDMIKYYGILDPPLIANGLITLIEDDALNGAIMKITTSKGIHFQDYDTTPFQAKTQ
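NADH formation kinetics: reaction with 30 uM PGE2 and 1 mM NAD+ (final), 20 nM enzyme, Tris-HCl pH 8 with Tween 20, after 15 min compound preincubation at room temperature. Fluorescence change, last versus first of five reads.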
NPSR antag = blocks cAMP signaling of the human neuropeptide S receptor | Q6W5P4 | CHO-NPSR cells, cAMP TR-FRET, antagonist mode | Potency, µM (doses to about 38.3 µM), inactives show at the top dose activity change, negative = inhibition, hits mostly inhibitors | 220,000 compounds, 1% hits | AID 1461; active means well fitted curve in the direction sought with a large enough effect; inconclusive means small, poorly fitted or top-dose-only effect, or another doubt; inactive means no such curve, though single readings can be large; an effect the other way counts as inactive or inconclusive; further: potency means the concentration at half of the fitted maximal effect; nearly all actives have a fitted effect of over 50% in size
IMPase cell inh = IMPase inhibition in cells; 120,000 tested, under 10 active; CHO-M1 cells, IP1 accumulation, HTRF TR-FRET ratio; P97697; AID 901; inhibition (IP1 accumulation), % at 46.1 µM; active means well fitted curve in the direction sought with a large enough effect in the signal ratio, not every such curve was filed as active; inconclusive means small, poorly fitted or top-dose-only effect, or a change in a side signal; inactive means no such curve, though single readings can be large or run the other way; the % refers to the signal ratio;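 further: cells stimulated with carbachol in lithium chloride buffer; plate controls were DMSO basal wells for no effect and reference inhibitor wells for full effect; higher means more IMPase inhibition seen as more IP1 and lower FRET ratio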
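In this qHTS, compounds (final up to 46 uM) act on CHO-M1 cells that are then activated through the M1 receptor with carbachol, in pH 7.4 buffer containing 50 mM LiCl, for 30 min. IP1 accumulation is quantified by the IP-One immunoassay.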
ALDH1A1 inh = blocks purified human ALDH1A1 activity. Purified ALDH1A1, NADH fluorescence, propionaldehyde substrate. Potency, µM (doses to about 75.3 µM), for inactives: top-dose activity, negative = inhibition, actives largely listed as inhibitors. 220,000 compounds, 7.3% hits. AID 1030;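 further: potency means the concentration at half of the fitted maximal effect; plate controls were no enzyme wells and a reference inhibitor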
Target sequence (P00352 whole entry, looked up): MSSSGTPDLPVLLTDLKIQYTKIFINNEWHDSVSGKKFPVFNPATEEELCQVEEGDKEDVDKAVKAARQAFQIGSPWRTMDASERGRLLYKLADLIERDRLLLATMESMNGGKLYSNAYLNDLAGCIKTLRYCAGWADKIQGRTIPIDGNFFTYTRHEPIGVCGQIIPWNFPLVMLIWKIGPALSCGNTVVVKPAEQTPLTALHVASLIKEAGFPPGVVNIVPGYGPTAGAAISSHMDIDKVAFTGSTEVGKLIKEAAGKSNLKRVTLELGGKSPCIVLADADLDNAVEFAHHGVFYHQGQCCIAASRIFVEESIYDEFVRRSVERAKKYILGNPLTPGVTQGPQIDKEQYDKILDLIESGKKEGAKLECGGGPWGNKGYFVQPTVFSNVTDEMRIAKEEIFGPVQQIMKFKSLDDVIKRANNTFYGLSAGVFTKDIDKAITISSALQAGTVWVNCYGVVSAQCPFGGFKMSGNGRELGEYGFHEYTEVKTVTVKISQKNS
IMPase Li cell = membrane-permeable IMPase blocker, potentiated with lithium; CHO-M1 cells, IP1 TR-FRET (IP-One), carbachol + lithium; Potency, µM (series often up to 59.4 µM), for the others: top-dose activity, negative = IMPase inhibition, most hits filed as inhibitors; 210,000 compounds, 0.35% hits; active means well fitted curve in the direction sought with a large enough effect; inconclusive means small, poorly fitted or top-dose-only effect, or another doubt; inactive means no such curve, though single readings can be large; an effect the other way counts as inactive or inconclusive;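 further: IP1 builds up when IMPase is blocked and the TR-FRET signal falls; potency means the concentration at half of the fitted maximal effect; plate controls were basal vehicle for no effect and high inhibitor control for full effect; nearly all actives have a fitted effect of over 50% in size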
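CHO cells stably expressing M1 receptor (2000/well, cultured 16–30 h) treated 30 min at 37C with compound plus low lithium. Cytosolic IP1 by TR-FRET (665/620 ratio and 620 channel) after 10 min lysis; AC50 by Hill fit.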
Starred values were filed as active, the others as inactive; ? = inconclusive; / = not tested or not shown; [ ] = remark or other dose. A selection: hits, their analogues and other compounds. The true share with any hit is near 11%. Unless noted, the call rests on the fitted dose curve; in most records, active means well fitted inhibition curve with a large enough effect (not every such curve was filed as active); inconclusive means small, poorly fitted or top-dose-only effect, or another doubt; inactive means no such curve, though single readings can be large or run the other way. Unless noted, on the % scale 0 is the no-effect control and ±100 the full control effect.

SMILES | PNC inhibitor | HPGD inh | NPSR antag | IMPase cell inh | ALDH1A1 inh | IMPase Li cell
C/C(=N\Nc1ncc(Cl)cc1Cl)c1ccc(C#N)cc1 | / | / | 0% | / | 9% | 8%
O=c1c2ccccc2nc(/C=C/c2c[nH]c3ccccc23)n1CCO | / | / | ? | / | 0% | 20%
COc1ccccc1N1CCN(C(=O)CSc2nc(-c3ccco3)cc(C(F)(F)F)n2)CC1 | -15 | -26% | ? | -4 | 7.9µM* | 6%[38.3 µM]
Cc1noc(-c2ccccc2)c1NC(=O)Nc1ccc(Cl)cc1 | / | / | 4% | / | 3% | /
CC1(C)CC(=O)C2=C(C1)Nc1ccccc1NC2c1nc2ccccc2[nH]1 (configuration not stated) | -26 | -14% | 1%[46.1 µM] | 4 | 3% | 14%[38.3 µM]
C#CCN1C(=O)C(O)(CC(=O)/C=C/C=C/c2ccccc2)c2ccccc21 (configuration not stated) | / | / | -6% | / | 6.3µM* | 4%
Cc1sc2nc(N3CCOCC3)[nH]c(=O)c2c1-c1ccccc1 | ? | -16% | -32% | / | 1% | -7%
CCOC(=O)C1CCN(C(=O)C2c3ccccc3C(=O)N(C)C2c2ccc(OC)cc2)CC1 (configuration not stated) | -29 | -6% | -6%[46.1 µM] | -1 | 2.8µM* | 14%[38.3 µM]
Cc1ccc(CCNC(=O)C2CC(c3cccc(F)c3)=NO2)cc1 (configuration not stated) | / | / | 16% | / | / | /
S=c1[nH]nc(-c2ccc3ccccc3n2)n1Cc1ccccc1 | 24 | 11µM* | -24% | / | 6% | -3%
Cc1cccc2cc3c(nc12)SC(=NCC1CCCO1)N(Cc1ccco1)C3 (configuration not stated) | -27 | / | 10µM* | 6 | 4.5µM* | /
O=C1NC2(CCCc3ccccc32)C(=O)N1CCOc1ccc(Br)cc1 (configuration not stated) | -9 | 16µM* | -20%[46.1 µM] | 0 | 4% | 20%[38.3 µM]
CCCOc1ccc(N2C(=O)CC(SCCc3nc4ccccc4[nH]3)C2=O)cc1 (configuration not stated) | / | / | -10% | / | ? | 10%
CCOC(=O)C1=C(C)Nc2ccccc2N=C1NC(=O)/C=C/c1ccc(OC)cc1OC | / | / | -27% | / | 20µM* | 10%
C=CCNC(=O)c1ccc(Cl)cc1Cl | 59 | 14µM* | 5%[46.1 µM] | -8 | 15% | 13%[38.3 µM]
O=C(CC1NCCc2ccccc21)Nc1ccccc1Cl (configuration not stated) | / | / | -2% | / | 1% | 4%
N#Cc1c(-c2ccccc2)nc(SCC(=O)Nc2ccccc2)[nH]c1=O | 31 | -25% | -32% | ? | -2% | ?
N#Cc1c(NC(=O)c2ccccc2)sc2c1CCC2 | -9 | ? | -13%[46.1 µM] | -6 | ? | ?
Cc1cc(NC(=O)CSc2nc(-c3ccccc3)c(C#N)c(=O)[nH]2)no1 | ? | -20% | 7.9µM* | ? | -4% | 7.9µM*
CCOC(=O)c1c(NC(=O)C2CCCO2)sc(C(=O)OC(C)(C)C)c1C (configuration not stated) | 16 | ? | 11%[46.1 µM] | ? | 14µM* | 9%[38.3 µM]
COC(=O)c1ccc2ncccc2c1 | 33 | -7% | -4%[46.1 µM] | 0 | -4% | 19%[38.3 µM]
COc1ccc(N2C3=C(CC4=C2CC(C)(C)CC4=O)C(=O)CC(C)(C)C3)cc1 | 31 | ? | 2µM* | 7 | ? | 14%[38.3 µM]
O=C(CN1CC(=O)Nc2ccccc21)Nc1ccc(F)c(F)c1 | / | / | -8% | / | 6.3µM* | 1%
COc1cccc(C(=O)N(Cc2ccco2)Cc2cc3cccc(C)c3[nH]c2=O)c1 | ? | / | -23%[46.1 µM] | 21 | 14µM* | /
COc1cccc(-c2ccc3ncnc(NCc4cccnc4)c3c2)c1 | / | / | / | / | ? | 17%
SMILES | PNC inhibitor | HPGD inh | NPSR antag | IMPase cell inh | ALDH1A1 inh | IMPase Li cell
COC(=O)c1ccc(CSc2cc(C)c3cccc(C)c3n2)o1 | / | / | -32% | / | ? | 25%
NC(=S)c1ccc[n+]([C@@H]2O[C@@H](COP(=O)([O-])OP(=O)(O)OC[C@H]3O[C@@H](n4cnc5c(N)ncnc54)[C@H](OP(=O)(O)O)[C@H]3O)C(O)C2O)c1 (some centres not stated) | / | ? | -7%[46.1 µM] | / | 28µM* | -11%
O=C(O)C(Cc1ccccc1)N1C(=O)/C(=C/C=C/c2ccco2)SC1=S (configuration not stated) | / | / | 15% | / | 3.2µM* | /
O=S(=O)(Nc1ccc2c(c1)OCO2)c1ccccc1 | 38 | ? | -7%[46.1 µM] | -2 | 6% | 29%[38.3 µM]
CCOC(=O)C1=C(C)OC(N)=C(C#N)C1c1cccs1 (configuration not stated) | / | / | 7% | / | ? | -11%
O=C(CCCC(=O)N(CC(=O)NC1CCCC1)C1CCCC1)Nc1ccccn1 | -123* | -9% | -11%[7.67 µM] | 11 | ? | -11%[38.3 µM]
O=C1/C(=C/Nc2ccc3c(c2)OCO3)CCc2ccccc21 | 7 | 25µM* | -9%[46.1 µM] | 3 | 10µM* | 55%[38.3 µM]
Cc1cc(NS(=O)(=O)c2ccc(NC(=O)CCCC(=O)O)cc2)nc(C)n1 | -88* | -1% | 19%[46.1 µM] | ? | -3% | -2%
CCCCCCC(=O)Nc1cc2c(C)cc(=O)oc2cc1C | -119* | -17% | -6%[46.1 µM] | 10 | 5µM* | -11%
O=C(CSc1ccccn1)Nc1ccc(NC(=O)CSc2ccccn2)cc1 | / | / | -27% | / | -7% | 5%
O=C(CNC(=O)c1ccco1)OCC(=O)c1cccc2ccccc12 | 26 | -17% | 2%[46.1 µM] | -8 | 22µM* | ?
Cc1cccc(C)c1NC(=O)C(c1ccccc1)N1CCN(C(=O)c2ccco2)CC1 (configuration not stated) | 34 | -7% | 0% | / | 25µM* | -4%
CCOc1ccc(C(=O)c2cccs2)cc1 | 17 | 16µM* | -3%[46.1 µM] | -3 | 1% | -12%[38.3 µM]
O=c1cc(CSc2nnc(-c3ccco3)o2)c2ccccc2[nH]1 | 25 | 20µM* | -17%[46.1 µM] | ? | -2% | 23%[38.3 µM]
CC[C@@H](c1ccccc1)n1c(=O)n2n(c1=O)[C@H]1[C@H](O)[C@H]3O[C@@H]3/C(=N/OCc3ccccc3)[C@@H]1CC2 | / | / | / | / | 1%[13.5 µM] | /
O=C(CSc1nc2ccccc2s1)c1cc2ccccc2o1 | 12 | 22µM* | -23%[46.1 µM] | -1 | ? | -8%[38.3 µM]
CCc1c(C(=O)N/N=C/c2cn[nH]c2-c2ccc(F)cc2)csc1C | 60 | -10% | -15% | / | ? | -6%
CCc1cccc(C)c1NC(=O)c1cccc(C(=O)Nc2c(C)cccc2CC)c1 | / | / | / | 2 | / | /
Cc1ccc(/C(O)=C/C(=O)C(=O)NC23CC4CC(CC(C4)C2)C3)cc1 | / | / | 24% | / | / | /
Cc1nc(Nc2cccc(C(C)O)c2)c2nnn(Cc3ccccc3F)c2n1 (configuration not stated) | / | / | 37% | / | 4.5µM* | 6%
